# Measurements published in PubChem BioAssay (NCI).
# This is part of a sample that, as a whole, favours compounds with a hit. Of some 83,000 tested, about 20% had one in any assay.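 The endpoint reported here, percent growth, reads 100 for growth as untreated, 0 for no net growth and -100 for all cells dead.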 Values without a mark were called inactive. Active and inactive are the calls of the source.
# Tested on: PC-3 prostate
# Assay: NCI-60 one-dose screen, 48 h (100 = growth as untreated, 0 = no growth, -100 = all killed)
# Conditions: 10 µM unless noted
# Experimental: Growth inhibition of the PC-3 human tumor cell line is measured as a screen for anti-cancer activity. Cells are grown in 96 well plates and exposed to the test compound for 48 hours. Compounds are tested at a single concentration, which is 10^-5 M for most compounds. The reported endpoint is percent growth (GI% or GIPRCNT), where numbers from 0 - 100% represent growth inhibition, and numbers from -100% - 0 represent cell death. For example, a value of 40 represents 60% growth inhibition. A value of 0 means no net growth occurred over the course of the experiment. A value of -40 indicates 40% of cells at the beginning of the experiment died by the end of the experiment. A value of -100 means all cells are dead at the end of the experiment.
# NCI-60 Human Tumor Cell Lines Screen was performed using the standard one-dose NCI protocol, which is described in more detail at https://dtp.cancer.gov/discovery_development/nci-60/default.htm.
# Compounds with GIPRCNT values below 10 were considered active. Activity score was based on GIPRCNT using the following formula: […]
# Score is 0 for GIPRCNT values of 100 or above, 50 for GIPRCNT values of 0, and 100 for GIPRCNT values of -100.
row,Structure (SMILES),growth
1,Cc1csc2ccc(Cl)cc12,96.8%
2,COc1ccc(-c2cc(=O)[nH]c3c(OC)c4ccccc4c(OC)c23)cc1,14.8%
3,CCOC(=O)c1nc(Nc2cc(C)[nH]n2)c2ccccc2n1,93.3%
4,CC(C)(C)c1nn(-c2ccccc2)c2c1CC1(CN2Cc2ccc3c(c2)OCO3)C(=O)c2ccccc2C1=O,91.8%
5,CCN(CC)CCCC(C)N/C(=C1\C(=O)NC(=O)\C1=C(/NC(C)CCCN(CC)CC)c1cccc(OC)c1)c1cccc(OC)c1 (stereo not given),-3.13% (active)
6,Clc1ccc(-c2nnc(COc3ccccc3Cl)o2)cc1,89.1%
7,O=S(=O)(NCCCNc1cc(-c2cn(-c3ccccc3)nc2-c2ccccc2)ccn1)c1ccc(C(F)(F)F)cc1,17.6%
8,O=c1c2c3c(sc2n2c(CCl)nnc2n1Cc1ccccc1)CCCC3,-100% (active)
9,O=C1Nc2ccc(Br)cc2C12CC(c1ccccc1)=NN2 (stereo not given),29.4%
10,COC1=CC(=O)C(OC)=C(OC)C1=O,98.1%
11,O=C(CN1CCN(c2cc3c(cc2F)c(=O)c(C(=O)O)cn3C2CC2)CC1)Nc1cc(=O)[nH]c(=O)[nH]1,99%
12,O=C(CO[N+](=O)[O-])Nc1ccc(C(=O)/C=C/c2ccc(Cl)cc2)cc1,27.6%
13,CN(C)c1ccc(C2Nc3ccccc3-n3cccc32)cc1 (stereo not given),66.4%
14,CS(=O)(=O)c1c(Nc2ccccc2)n[nH]c1N,82.5%
15,CCN(C(=O)CN1CCN(c2cc3c(cc2F)c(=O)c(C(=O)O)cn3C2CC2)CC1)c1nc(-c2ccc(OC)cc2)cs1,20.9%
16,O=C([C@@H](COCc1ccccc1)N1C(=O)[C@@H](N2C(=O)OC[C@@H]2c2ccccc2)[C@H]1/C=C/c1ccccc1)N1CCC(CCN2CCCCC2)CC1,67.5%
17,O=c1[nH]c(-c2ccccn2)nc2sc3c(c12)CCCCC3,44.2%
18,O=C1C(=O)N(CCCCn2cc(CO)nn2)c2ccccc21,98.3%
19,C#Cc1nc2ccccc2c(=O)[nH]1,-38.2% (active)
20,CC1=C(NCCN2CCCC2)C(=O)c2c(OCc3ccc(F)c(Cl)c3)cccc2C1=O,60.3%

row,Structure (SMILES),growth
1,CN(C)C(=O)c1cc2cnc(Nc3ccc(-c4csc5c(=O)cc(N6CCNCC6)oc45)cc3)nc2n1C1CCCC1,10%
2,Cc1ccn2c(-c3csc(Nc4cccc(O)c4)n3)c(C)nc2c1,26.6%
3,CN1CCCCC1CCN1c2ccccc2Sc2ccc(Cl)cc21 (stereo not given),59.5%
4,O=C(Cn1cc(CN2C(=O)c3ccccc3S2(=O)=O)nn1)Nc1ccc([N+](=O)[O-])cc1Cl,95.4%
5,COc1ccc(/C=C/C(=O)c2ccc(NC(=O)c3cc4cc5ccccc5nc4s3)cc2)cc1OC,94.4%
6,COc1cnc2c(c1)C(=O)c1c-2n(CCCN2CCNCC2)c(=O)c2cc([N+](=O)[O-])ccc12,-82.3% (active)
7,CCN(CC)Cc1cc(Nc2c3ccc(Cl)cc3nc3c(C)cccc23)ccc1O,-48.9% (active)
8,O=C(/C=C/c1ccc(Cl)cc1)c1ccc(O)c(CN2CCN(c3cc4c(cc3F)c(=O)c(C(=O)O)cn4C3CC3)CC2)c1,47.3%
9,CCCN(CCC)CN(CCC)CCC,97.5%
10,CCCCCCCCCCCCS(=O)CC(C)O (stereo not given),99.3%
11,COc1ccc(-c2cc(C(=O)N=Nc3c(O)[nH]c4ccccc34)no2)cc1,97.5%
12,N=c1c2ccccc2nc2n1CCCCC2,116%
13,O=C(COCc1c(-c2ccccc2)no[n+]1[O-])Nc1ccc(C(=O)/C=C/c2ccc3c(c2)OCO3)cc1,76.3%
14,O=C(/C=C/c1cccc(Br)c1)c1ccccc1,68.1%
15,Cn1c2ccccc2c2c3[nH]c(=O)[nH]c(=O)c3c3c4ccccc4n(C)c3c21,41.1%
16,O=C(NCc1cccc(C(F)(F)F)c1)[C@H](CCC(=O)N1CCN(C2CCCCC2)CC1)N1C(=O)[C@@H](N2C(=O)OC[C@@H]2c2ccccc2)[C@H]1/C(Cl)=C/c1ccccc1,21.7%
17,O=C(Nc1cccc2c1C(=O)c1cccc(Nc3cccc4c3C(=O)c3cccc(NC(=O)c5ccccc5)c3C4=O)c1C2=O)c1ccccc1,87.2%
18,c1ccc2sc(SCCCn3ccnc3)nc2c1,80.1%
19,NC(=S)N/N=C/c1cc(-c2cccc(N)c2)ccn1,58.8%
20,COc1ccc(C(=O)/C=C/c2c(Cl)c3c(c(OC)c2Cl)OCC(=O)N3)cc1,52.1%
